RTF Ca sens act: cardiac RTF calcium sensitization | 340,000 compounds, 0.24% hits | activation, % at 7.2 µM | P19429+P45379 | IANBD-labeled TnC RTF fluorescence at EC20 calcium; 0% EC20 calcium, 100% full calcium;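 active = activation above the mean over all tested compounds plus 3 SD, cut at about 30% in these data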;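 note: rise in fluorescence read as greater calcium sensitivity of cardiac thin filaments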
Cardiac RTF inh: cardiac RTF calcium desensitization; 340,000 compounds, 0.12% hits; AID 493244; inhibition, % at 7.15 µM; P19429+P45379; IANBD-labeled cardiac RTF, Ca2+ fluorescence;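 active = inhibition above the mean inhibition of all tested compounds plus 3 SD, cut at about 17% in these data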;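 note: assay run at fixed EC70 calcium of 1.6 mM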
CRFBP-R2 block: CRF-BP/CRF-R2 complex antagonism. HEK293 CRF-R2/CRF-BP, CRF-induced calcium fluorescence. inhibition, % at 11.8 µM. 350,000 compounds, 0.59% hits. AID 588475;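 active = inhibition of the ligand-induced calcium signal above about 50% at the single tested concentration, limit read from the data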
CRFR2-BP ag: agonists of human CRF-binding protein/CRF-R2 receptor complex; HEK293 CRF-R2/CRF-BP, calcium dye fluorescence (FLIPR); percent of saturating CRF peptide response; activation, % at 13.2 µM; 350,000 compounds, 0.46% hits;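 active = activation of at least 50%, plus an integration ratio under a set limit after plate pattern correction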
Keap1 Nrf2 FP: disrupts human Keap1 binding to Nrf2 peptide | inhibition, % at 9.4 µM | Q14145 | Keap1 Kelch-Nrf2 peptide fluorescence polarization, 1536-well | 340,000 compounds, 0.15% hits | AID 504523; in the data active = inhibition above about 12%;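 note: human Keap1 Kelch domain with fluorescein labeled Nrf2 9mer peptide probe; higher means more block of Keap1 binding to Nrf2 peptide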
Target sequence (Q14145 whole entry, looked up, the tested form may be a part): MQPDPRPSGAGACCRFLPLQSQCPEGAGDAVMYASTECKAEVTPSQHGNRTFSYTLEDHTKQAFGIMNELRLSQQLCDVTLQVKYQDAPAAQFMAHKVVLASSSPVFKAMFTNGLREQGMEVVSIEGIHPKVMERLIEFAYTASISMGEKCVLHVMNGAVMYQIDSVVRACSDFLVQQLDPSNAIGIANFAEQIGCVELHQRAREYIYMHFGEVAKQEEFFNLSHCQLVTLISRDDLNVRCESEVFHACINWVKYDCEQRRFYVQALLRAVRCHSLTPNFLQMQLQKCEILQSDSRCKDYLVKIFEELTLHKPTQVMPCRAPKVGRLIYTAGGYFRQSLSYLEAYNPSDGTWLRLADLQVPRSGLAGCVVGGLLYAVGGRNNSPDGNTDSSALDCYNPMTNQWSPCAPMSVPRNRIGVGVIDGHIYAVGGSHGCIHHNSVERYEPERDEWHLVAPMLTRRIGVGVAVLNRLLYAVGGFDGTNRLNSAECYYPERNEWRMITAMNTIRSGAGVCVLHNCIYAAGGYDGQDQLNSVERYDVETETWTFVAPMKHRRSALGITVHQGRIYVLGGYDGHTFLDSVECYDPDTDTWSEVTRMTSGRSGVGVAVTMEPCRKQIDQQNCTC
C-LANA FP: KSHV C-LANA DNA binding inhibition. inhibition, % at 9 µM. 340,000 compounds, 0.078% hits. MBP-C-LANA/FAM-LBS DNA binding, fluorescence polarization;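 active = highest replicate inhibition at or above 60% at 9 µM, even if other replicates fall short; inactive = all replicates below 60% inhibition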
Numbers stand for hits; - = inactive; . = no result shown. Only some compounds are listed: those with a hit (about 1.3% of all), similar ones and a draw of the others.

SMILES	RTF Ca sens act	Cardiac RTF inh	CRFBP-R2 block	CRFR2-BP ag	Keap1 Nrf2 FP	C-LANA FP
COc1cc(N2CCCC2)c(OC)cc1/C=C(/C#N)c1ccc(Br)cc1	30	-	-	-	-	-
COc1ccccc1N1CCN(C(=O)C(=O)c2cn(CC(=O)N3CCCCCC3)c3ccccc23)CC1	-	-	-	-	-	-
CCNC(=O)/C=C/c1ccccc1[N+](=O)[O-]	-	-	-	-	-	-
O=C(COC(=O)[C@@H]1CCCN1S(=O)(=O)c1ccc(Cl)cc1)NC1CCS(=O)(=O)C1 (some centres undefined)	-	-	-	-	-	-
COc1cc(/C=C/c2sc3ccccc3[n+]2CCCS(=O)(=O)[O-])ccc1O	68.2	-	-	-	-	-
Fc1ccccc1CSc1nnnn1-c1ccc2c(c1)OCO2	-	-	57	-	-	-
COc1cc(Cl)c(C)cc1NC(=O)CSc1ccc(C)cc1	-	-	50.0	-	-	-
O=C(O)c1ccccc1Nc1cc(Cl)c2nonc2c1[N+](=O)[O-]	-	-	-	-	-	-
O=C(N/N=C/c1c(O)ccc2ccccc12)c1cccc(C(F)(F)F)c1	-	-	-	208	-	-
Cc1ccc(O)c(C(=O)c2cc(C#N)c3nc4ccccc4n3c2)c1	-	-	-	66	-	-
CCN(CC)c1ccc(/C=C2/C(=O)c3ccc(C(=O)O)cc3C2=O)cc1	78	-	-	215	-	-
CC(C)CC(=O)Nc1ccc(F)c(Cl)c1	-	-	-	-	-	-
Cc1nc2ccc(S(=O)(=O)N(C)CC(=O)NCc3ccc4c(c3)OCO4)cc2s1	-	-	-	-	-	-
COC(=O)c1ccc2c(c1)C(C)(C)C(/C=C/c1ccccc1O)=[N+]2C	-	-	-	53	-	-
COc1ccc(Cl)cc1Nc1nc(NCCO)nc(N2CCCC2)n1	-	-	-	-	-	-
Nc1ccc(S(N)(=O)=O)cc1N	29.7	-	-	-	-	-
COC(=O)c1ccccc1NC(=O)c1nc(S(=O)(=O)Cc2ccccc2)ncc1Cl	-	-	54	-	-	-
O=C(Nc1nnc(-c2ccc(Cl)cc2)o1)c1nc2ccccc2s1	-	-	-	187	-	-
Cc1ccc(C(=O)Nc2ccccc2SCC2CSc3nc4ccccc4c(=O)n32)cc1 (centres undefined)	-	-	-	-	-	-
C[n+]1ccccc1/C=C1\Sc2ccccc2N1CCO	-	-	-	-	-	-
Cc1ccc(/C=C2\CCC3=C2OC(N)=C(C#N)C3c2ccc(C)cc2)cc1 (centres undefined)	84	-	-	253	-	-
O=C1NC(=S)S/C1=C\c1coc2ccc(O)cc2c1=O	-	-	96	-	-	-
CCCNc1c(F)c(F)c2c(C)c3ccccc3nc2c1F	35.7	-	-	-	-	-
NNc1cc2c(nn1)CCN(C(=O)c1ccccc1)C2	.	.	-	-	.	.
CC(C)(C)n1nnnc1C(c1ccc(Cl)cc1)N(Cc1cccnc1)Cc1ccco1 (centres undefined)	-	-	59.0	-	-	-
SMILES	RTF Ca sens act	Cardiac RTF inh	CRFBP-R2 block	CRFR2-BP ag	Keap1 Nrf2 FP	C-LANA FP
COc1ccccc1C(=O)NCC(=O)NC1CCCc2ccccc21 (centres undefined)	-	-	-	-	-	-
COc1ccc(CN2[C@@H](CC(=O)O)c3cc(C(F)(F)F)ccc3S2(=O)=O)cc1	-	-	-	-	-	-
Cc1ccc(-c2sc(-c3ccccc3)nc2CC(=O)Nc2ccccc2F)cc1	-	-	-	128	-	-
Cc1ccccc1NS(=O)(=O)c1cc2c(cc1C)NC(=O)CO2	-	-	-	60	-	-
CC(c1ccccc1)N1C(=O)c2ccc(C(=O)Nc3ccccc3C(=O)O)cc2C1=O (centres undefined)	-	-	-	-	-	-
COc1cccc(NC(=S)NC(Cc2ccccc2)c2ccccc2)c1 (centres undefined)	.	.	84	-	.	.
Oc1[nH]c2ccccc2c1N=Nc1ccccn1	-	-	-	-	-	-
O=C(CC(NC(=O)OCc1ccccc1)C(=O)OCc1ccccc1)OCc1ccccc1 (centres undefined)	-	-	88	-	-	-
O=C(Nc1ccccn1)c1ccc(C(=O)c2ccccc2)cc1	-	-	55	-	-	-
COc1cccc(NC(=S)NC(C)c2ccc(OC)c(OC)c2)c1 (centres undefined)	-	-	-	-	-	-
CC1CCCN(c2ccc(/C=C(\C#N)c3nn(-c4ccccc4)c(N)c3C#N)cc2[N+](=O)[O-])C1 (centres undefined)	-	-	-	-	-	-
CCOC(=O)C(Sc1nnc(-c2ccncc2)o1)C(C)=O (centres undefined)	-	-	94	-	-	-
CCOc1ccc(N(CC(=O)NC2CCCCC2C)S(=O)(=O)c2c(C)noc2C)cc1 (centres undefined)	-	-	-	-	-	-
CSc1cccc(NC(=O)C(C)C)c1	-	-	51	-	-	-
C=C1c2cccc(O)c2C(O)=C2C(=O)[C@]3(O)C(O)=C(C(N)=O)C(=O)[C@@H](N(C)C)[C@@H]3[C@@H](O)[C@H]12	-	-	-	-	-	75
O=[N+]([O-])c1c(Nc2ccc(O)cc2)cc(Cl)c2nonc12	-	-	67	-	-	-
CCOC(=O)C1(CC2CCCCO2)CCN(Cc2cc3ccccc3[nH]2)CC1 (centres undefined)	-	-	-	126	-	-
COc1ccc(C2C=C(c3ccc(C)c(C)c3)Nc3ncnn32)c(OC)c1OC (centres undefined)	-	-	-	-	-	-
CC(C)CN(CC(C)C)C(=S)NC1CCCCC1	-	-	55	-	-	-
CCC(/C=C1\Oc2ccc(OC)cc2N1C)=C\c1sc2ccccc2[n+]1CCCS(=O)(=O)[O-]	76.8	-	-	-	-	-
O=c1c([N+](=O)[O-])c(NC2CCCCC2)c2ccccc2n1-c1ccccc1	-	-	57	-	-	-
Nc1cc2c(cc1[N+](=O)[O-])OCCO2	-	-	-	-	-	-
COc1cc(NC(=O)c2ccc3c(c2)C(=O)N(CCC(C)C)C3=O)c(C(=O)O)cc1OC	-	-	51.4	-	-	-
CCC1CCCCN1S(=O)(=O)c1ccc(C(=O)Nc2nnc(-c3ccccc3Cl)o2)cc1 (centres undefined)	-	-	-	126	-	-
CCOC(=O)C1CCN(C2=NC(=O)/C(=C/c3ccccc3OC)S2)CC1	-	-	-	-	-	-
CCOc1ccc(NC(=O)CN(C)C(=O)c2cccnc2Sc2ccccc2Cl)cc1OCC	-	-	-	-	-	-
CC(=O)c1cccc(Nc2cc(C)nc3ccccc23)c1	-	-	-	-	-	-
